Laboratory results taken from PubChem BioAssay.
The source made the active and inactive calls. How the calls were made is not given here.

test: hESC survival regulators, cell-based (AID 493140); conditions: human embryonic stem cell survival screen; stronger effect = higher value;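 further: cells exposed to compounds for four days before counting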

SMILES | survival
COc1cc(N)c(Cl)cc1C(=O)NC1CCN(Cc2ccccc2)CC1 | 5.67 (inactive)
Cc1c(N(C)C)c(=O)n(-c2ccccc2)n1C | 13.6 (inactive)
Cc1c(Nc2ncccc2C(=O)O)cccc1C(F)(F)F | 3.67 (inactive)
CCCc1c(OCCCCc2nn[nH]n2)ccc(C(C)=O)c1O | 110 (inactive)
CC(C)N=C(N)/N=C(\N)Nc1ccc(Cl)cc1 | 3 (inactive)
COc1cccc2c1C(=O)c1c(O)c3c(c(O)c1C2=O)C[C@@](O)(C(=O)CO)C[C@@H]3O[C@H]1C[C@H](N)[C@H](O)[C@H](C)O1 | 0.167 (inactive)
CCC(=O)O[C@]1(C(=O)SCF)[C@H](C)C[C@H]2[C@@H]3C[C@H](F)C4=CC(=O)C=C[C@]4(C)[C@@]3(F)[C@@H](O)C[C@@]21C | 6.58 (inactive)
O=C(O)CCCC[C@@H]1SC[C@@H]2NC(=O)N[C@@H]21 | 18.6 (inactive)
CCc1c(C)[nH]c2c1C(=O)C(CN1CCOCC1)CC2 (centres undefined) | 6.5 (inactive)
C[C@H](N)[C@H](O)c1cccc(O)c1 | 28.4 (inactive)
Nc1[nH]c(=O)ncc1F | 2.42 (inactive)
CCN1CCN(C(=O)N[C@@H](C(=O)N[C@@H]2C(=O)N3C(C(=O)O)=C(CSc4nnnn4C)CS[C@H]23)c2ccc(O)cc2)C(=O)C1=O | 9.17 (inactive)
COc1ncnc(NS(=O)(=O)c2ccc(N)cc2)c1OC | 14.8 (inactive)
CN1CCC(=C2c3ccccc3CCc3sccc32)CC1 | 5.08 (inactive)
CC(C)(C)NC(=O)[C@H]1CC[C@H]2[C@@H]3CC[C@H]4NC(=O)C=C[C@]4(C)[C@H]3CC[C@]12C | 7 (inactive)
N#Cc1ccc(C(c2ccc(C#N)cc2)n2cncn2)cc1 | 1.25 (inactive)
COc1ccc(CC2c3cc(OC)c(OC)cc3CC[N+]2(C)CCC(=O)OCCCCCOC(=O)CC[N+]2(C)CCc3cc(OC)c(OC)cc3C2Cc2ccc(OC)c(OC)c2)cc1OC (centres undefined) | 12.4 (inactive)
CCOc1cc(CC(=O)N[C@@H](CC(C)C)c2ccccc2N2CCCCC2)ccc1C(=O)O | 7.75 (inactive)
CCCOc1ccc(C(=O)OCCN(CC)CC)cc1N | 5.92 (inactive)
CCOC(=O)NNc1nncc2ccccc12 | 22 (inactive)

SMILES | survival
Cc1c(Cl)cccc1Nc1ccccc1C(=O)O | 17.2 (inactive)
Cc1cccc(C)c1NC(=O)C(C)N (centres undefined) | 11.7 (inactive)
CC1(C)O[C@@H]2C[C@H]3[C@@H]4C[C@H](F)C5=CC(=O)CC[C@]5(C)[C@H]4[C@@H](O)C[C@]3(C)[C@]2(C(=O)CO)O1 | 4.42 (inactive)
CCC1=C(C)CN(C(=O)NCCc2ccc(S(=O)(=O)NC(=O)NC3CCC(C)CC3)cc2)C1=O (centres undefined) | 5.08 (inactive)
Cc1nccn1CC1CCc2c(c3ccccc3n2C)C1=O (centres undefined) | 36.2 (inactive)
O=C1C(=O)c2ccccc2C(O)=C1C1CCC(c2ccc(Cl)cc2)CC1 (centres undefined) | 8.83 (inactive)
C#C[C@]1(O)CC[C@H]2[C@@H]3CCc4cc(OC)ccc4[C@H]3CC[C@@]21C | 3.33 (inactive)
O=C(CCCN1CCN(c2ccccn2)CC1)c1ccc(F)cc1 | 14.6 (inactive)
Oc1ccc(OCc2ccccc2)cc1 | 3.58 (inactive)
COc1ccc(C(=O)c2ccccc2O)c(O)c1 | 1.42 (inactive)
CC(C)NCC(O)COc1ccc(COCCOC(C)C)cc1 (centres undefined) | 6.5 (inactive)
CNNCc1ccc(C(=O)NC(C)C)cc1 | 6.5 (inactive)
O=C(CCCCC(=O)Nc1c(I)cc(I)c(C(=O)O)c1I)Nc1c(I)cc(I)c(C(=O)O)c1I | 5.33 (inactive)
CN1[C@@H]2CC[C@H]1CC(OC(=O)C(O)c1ccccc1)C2 (some centres undefined) | 24.7 (inactive)
COC(=O)C1=C(C)NC(C)=C(C(=O)OC(C)C)C1c1cccc2nonc12 (centres undefined) | 16.1 (inactive)
C[C@]12CC[C@@H]3c4ccc(O)cc4CC[C@H]3[C@@H]1C[C@@H](O)[C@@H]2O | 7.75 (inactive)
CC(C)(C(=O)c1cccnc1)c1cccnc1 | 5 (inactive)
O=C(O)[C@@H]1[C@H]2C[C@H]3c4[nH]c5ccccc5c4CCN3C[C@@H]2CC[C@@H]1O | 2.42 (inactive)
Cc1ncc([N+](=O)[O-])n1CC(O)CCl (centres undefined) | 23.5 (inactive)
